Consider 21 compounds from PubChem BioAssay (NCATS).

Inconclusive results are not listed. Active and inactive are the calls of the source. Unless noted, calls follow the shape of the dose curve; as a rule, active = well fitted curve in the direction sought with a large enough effect; inconclusive = small, poorly fitted or top-dose-only effect, or another doubt; inactive = no such curve, though single readings can be large; an effect the other way counts as inactive or inconclusive.

The target of assay [1] is Muscarinic acetylcholine receptor M1 (Rattus norvegicus) (UniProt P08482). As to the kind of experiment: qHTS Assay for Antagonists of Acetylcholine Muscarinic M1 Receptor: Kinetic Measurement of Intracellular Calcium Response (AID 943). Also: nearly all actives have a fitted effect of over 75% in size. Also: potency is read from the fitted curve at half-maximal effect. The essentials:
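Antagonism measured as reduction of carbachol-evoked (EC80, 100 nM final) calcium flux in rat M1-CHO cells after 10 min compound exposure. Fluo-4 signal read kinetically; ratio of maximal to basal fluorescence.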
Background: Quantitative high-throughput screening tests each substance at several concentrations.

The target is the same in assay [2]. Put plainly: qHTS Assay for Antagonists of Acetylcholine Muscarinic M1 Receptor: Measurement of IP-One Response (AID 944). Also: nearly all actives have a fitted effect of over 75% in size. Also: potency is read from the fitted curve at half-maximal effect. A digest of the protocol:
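IP1 accumulation measured via TR-FRET between d2-IP1 and Eu-cryptate anti-IP1 antibody after carbachol (200 nM, EC80) stimulation for 30 min; rat M1-transfected CHO cells received compound 10 min before agonist.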

The target of assay [3] is Pyruvate kinase (Leishmania mexicana) (UniProt Q27686). As to the kind of experiment: qHTS Validation Assay for Inhibitors of Leishmania Mexicana Pyruvate Kinase (AID 945). The essentials:
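Read-out: luminescence from PKLight stop/detection reagent, data normalized to DMSO. Reaction: 0.2 nM E451W LmPYK, 0.5 mM PEP, 0.1 mM ADP, pH 7.2, 1 h room temperature.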

Assay [4] has as its target Pyruvate kinase PKM (Homo sapiens) (UniProt P14618). As to the kind of experiment: qHTS Assay for Inhibitors of Human Muscle Pyruvate Kinase (AID 958). The essentials: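 ATP production by PKM2 detected via luciferase luminescence after 1 h room-temperature reaction (0.1 nM enzyme, PEP at Km 0.5 mM, ADP 0.1 mM, pH 7.2 imidazole buffer). Inhibition scaled to no-enzyme control; activation referenced to 0.3 nM enzyme wells.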

For assay [5] the target is unchanged. As to the kind of experiment: qHTS Assay for Activators of Human Muscle Pyruvate Kinase (AID 954; active = well fitted curve in the direction sought with a large enough effect, not every such curve was filed as active). The essentials: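 PKM2, human, >95% pure, 0.1 nM; PEP 0.5 mM (Km), ADP 0.1 mM; 50 mM imidazole pH 7.2, 50 mM KCl, 0.01% Tween 20, 0.05% BSA; 1 h RT; luciferase luminescence readout.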
Assay [6] in a line: MultiTox-Fluor Cytotoxicity Assay - LYMP1-002 - Live Cells (AID 955).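 Also: cells exposed to compound for 16 hours.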 A digest of the protocol: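 After 16 h compound exposure at 37 C, live LYMP1-002 lymphoblastoid cells (2500/well) were quantified by cleavage of cell-permeant GF-AFC substrate, read at 405/510 nm after 60 min. Concentration-response fitted with Hill equation for AC50.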
A short description of assay [7]: MultiTox-Fluor Cytotoxicity Assay - LYMP1-002 - Dead Cells (AID 960). Also: nearly all actives have a fitted effect of over 60% in size. A digest of the protocol: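 Dead-cell fluorescence (Ex/Em 485/520) after 16 h compound exposure at 37 C of LYMP1-002 lymphoblastoid cells in complete medium; AC50 by Hill equation, with data scaled between DMSO and 15 uM tetraoctylammonium bromide.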
Assay [8] can be described thus: MultiTox-Fluor Cytotoxicity Assay - LYMP1-003 - Dead Cells (AID 961). Also: nearly all actives have a fitted effect of over 70% in size. The essentials: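 LYMP1-003 lymphoblastoid, 2500 cells/well, 5 hr settle then 16 hr cpd at 37 C; MultiTox-Fluor reagent 60 min RT; Ex/Em 485/520 dead-cell signal; norm. DMSO = 0%, 15 uM tetraoctylammonium bromide = 100%; Hill AC50.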
Assay [9] is described as follows: Cell Viability - LYMP1-003 - Assay at 40 hr (AID 964). Also: potency is read from the fitted curve at half-maximal effect; nearly all actives have a fitted effect of over 60% in size. A digest of the protocol: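 Viability is taken as cellular ATP, read by CellTiter-Glo luminescence after 40 h of compound exposure at 37 C. Cells: human lymphoblastoid line LYMP1-003 at 2500/well; AC50 values derived by Hill-equation fitting of concentration-response data.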

Sequence of Muscarinic acetylcholine receptor M1 (Rattus norvegicus) (P08482 whole entry, looked up): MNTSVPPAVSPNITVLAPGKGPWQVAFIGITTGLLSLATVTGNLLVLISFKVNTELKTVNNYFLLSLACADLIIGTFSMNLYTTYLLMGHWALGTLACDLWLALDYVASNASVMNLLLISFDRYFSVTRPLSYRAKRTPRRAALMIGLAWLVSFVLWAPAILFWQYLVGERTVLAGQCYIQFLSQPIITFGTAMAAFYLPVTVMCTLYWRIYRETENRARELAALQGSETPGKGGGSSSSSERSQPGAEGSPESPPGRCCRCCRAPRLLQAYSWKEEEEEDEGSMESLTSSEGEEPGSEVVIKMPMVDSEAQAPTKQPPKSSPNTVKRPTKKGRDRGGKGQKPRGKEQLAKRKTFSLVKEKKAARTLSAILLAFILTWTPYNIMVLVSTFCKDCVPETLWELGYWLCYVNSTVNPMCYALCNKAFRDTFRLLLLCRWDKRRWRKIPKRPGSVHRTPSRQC
Sequence of Pyruvate kinase (Leishmania mexicana) (Q27686 2-499 E452W): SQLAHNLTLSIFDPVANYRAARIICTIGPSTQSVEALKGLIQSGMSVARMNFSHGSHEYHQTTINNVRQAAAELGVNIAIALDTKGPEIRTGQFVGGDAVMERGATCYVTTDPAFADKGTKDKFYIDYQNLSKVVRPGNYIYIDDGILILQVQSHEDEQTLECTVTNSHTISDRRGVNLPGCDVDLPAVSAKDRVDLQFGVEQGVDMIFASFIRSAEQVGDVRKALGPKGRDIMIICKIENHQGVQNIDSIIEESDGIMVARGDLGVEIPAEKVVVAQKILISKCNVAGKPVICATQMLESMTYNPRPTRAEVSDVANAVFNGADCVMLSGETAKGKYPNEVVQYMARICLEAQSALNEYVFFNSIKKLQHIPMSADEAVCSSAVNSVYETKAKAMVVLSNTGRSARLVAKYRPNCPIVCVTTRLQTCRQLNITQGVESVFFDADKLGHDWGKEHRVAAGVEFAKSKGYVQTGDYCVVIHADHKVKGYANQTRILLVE
Sequence of Pyruvate kinase PKM (Homo sapiens) (P14618 whole entry, looked up): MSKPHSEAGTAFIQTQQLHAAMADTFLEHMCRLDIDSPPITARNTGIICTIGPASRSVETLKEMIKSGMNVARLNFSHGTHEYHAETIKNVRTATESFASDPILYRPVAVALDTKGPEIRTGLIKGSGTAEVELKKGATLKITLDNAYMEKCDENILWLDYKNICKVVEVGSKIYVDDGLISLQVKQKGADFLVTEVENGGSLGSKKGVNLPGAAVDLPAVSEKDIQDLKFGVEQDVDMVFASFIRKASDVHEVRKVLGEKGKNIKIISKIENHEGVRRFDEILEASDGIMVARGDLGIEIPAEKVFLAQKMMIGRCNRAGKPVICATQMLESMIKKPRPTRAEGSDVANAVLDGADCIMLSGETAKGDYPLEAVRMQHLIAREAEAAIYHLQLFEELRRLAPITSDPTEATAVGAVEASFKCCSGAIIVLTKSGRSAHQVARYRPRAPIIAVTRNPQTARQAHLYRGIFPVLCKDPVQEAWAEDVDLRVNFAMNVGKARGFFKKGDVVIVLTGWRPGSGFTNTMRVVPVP

For `Oc1cc2c(cc1O)CN(C(=S)NCCc1ccc(Cl)cc1)CCC2`, the Potency entry in assay [1], in assay [2], in assay [3] and in assay [4] was “inactive” throughout.
Regarding `C[N+](C)(CCCCCC[N+](C)(C)CCCN1C(=O)c2cccc3cccc(c23)C1=O)CCCN1C(=O)c2cccc3cccc(c23)C1=O`, the Potency in [1] and in [2] was 0.398 µM (active) throughout. The Potency entry in assay [3] is “inactive”. In assay [5], the compound was classed as inactive.
On to `O=C1C(SCCO)=C(SCCO)C(=O)c2ccccc21`, for which the Potency result in assay [1] and in assay [3] was “inactive” each time. Besides, in assay [2], the Potency was 10 µM (active). In addition, in [5], the compound was classed as inactive.
`N[C@H](CCCP(=O)(O)O)C(=O)O`: the Potency entry in assay [1] and in assay [3] was “inactive” each time. Besides, the compound was called inactive in assay [5].
For the compound `NC(=O)C(=O)O`, the Potency entry in [1], in assay [2] and in assay [3] was “inactive” in each case. The call in assay [5] was inactive.
For the compound `C[C@@H](NC(=O)/C(C#N)=C/c1ccc(O)c(O)c1)c1ccccc1`, the Potency entry in assay [1], in assay [2] and in [3] was “inactive” in each case. Further, in assay [5], the compound was called inactive.
Consider `CC1(C)CCC=[N+]1[O-]`, for which the Potency entry in assay [1] and in assay [3] was “inactive” in each case. The Potency in [2] is 11.2 µM (active). Moreover, in assay [5], the result was inactive.
In the case of `O=C(O)CC[C@@H](C(=O)O)N1C(=O)c2ccccc2C1=O`, the Potency in [1] was 0.0251 µM (active). The Potency result in assay [2] and in assay [3] was “inactive” in each case. Moreover, the compound was classed as inactive in assay [5].
Consider `O=c1[nH]c2cc(C(F)(F)F)ccc2n1-c1cc(C(F)(F)F)ccc1O`, for which the Potency result in assay [1], in assay [2] and in [3] was “inactive” in each case. For the same compound, the compound was called inactive in [5].
Regarding `c1ccc(-c2ccccn2)nc1`, the Potency result in assay [1], in assay [2] and in assay [3] was “inactive” in each case. For the same compound, the compound was classed as inactive in [5].
As to `CN(C)C(N)=NCCC[C@H](N)C(=O)O`, the Potency result in [1], in assay [2] and in [3] was “inactive” in each case. Besides, the compound was called inactive in assay [5].
Turning to `Cn1cc(C2=C(c3ccc(Cl)cc3Cl)C(=O)NC2=O)c2ccccc21`, the Potency result in assay [1], in [2] and in assay [3] was “inactive” throughout. The compound was called inactive in assay [5].
Regarding `Brc1c(Br)c(Br)c2n[nH]nc2c1Br`, the Potency entry in [1], in assay [2] and in assay [3] was “inactive” throughout. In assay [5], the result was inactive.
In the case of `CCCCN1CCC(n2c(=O)[nH]c3ccccc32)CC1`, the Potency result in assay [1] and in [3] was “inactive” in each case. For the same compound, in [5], the result was inactive.
With `O=C(c1cc(O)c(O)c([N+](=O)[O-])c1)c1ccccc1F`, the Potency result in assay [1], in assay [2] and in assay [3] was “inactive” in each case. In addition, the outcome in [5] was inactive.
For `c1cnc2c(c1)ccc1cccnc12`, the Potency result in assay [1], in assay [2], in [3], in assay [6], in assay [7] and in [8] was “inactive” each time. Also, in assay [5], the compound was called inactive. In addition, the Potency in assay [9] is 7.94 µM (active).
With `N#C/C(=C\c1ccc(O)c(O)c1)C(=O)NCCCc1ccccc1`, the Potency result in [1] and in [3] was “inactive” each time. Also, the outcome in [5] was inactive.
Consider `O=Nc1ccc2oc(=O)ccc2c1`, for which the Potency entry in [1], in assay [2] and in [3] was “inactive” each time. Also, the compound was classed as inactive in assay [5].
`O=c1[nH]c2cc([N+](=O)[O-])c([N+](=O)[O-])cc2[nH]c1=O`: the Potency result in assay [1], in assay [2] and in [3] was “inactive” in each case. In addition, the result in [5] was inactive.
Consider `NC[C@@H]1O[C@H](C23CC4CC(CC(C4)C2)C3)Cc2c1ccc(O)c2O`, for which the Potency entry in assay [1], in assay [2] and in [3] was “inactive” throughout. Further, the outcome in [5] was inactive.
Regarding `CCCN(CC1CC1)c1nc(C)nc(Nc2c(Cl)cc(Cl)cc2Cl)c1Cl`, the Potency result in assay [1], in [2] and in [3] was “inactive” each time. Further, in [5], the call was inactive.
